This passage reports growth results from PubChem BioAssay (NCI).

Compounds without any hit were thinned out: in the full panel of roughly 83,000, 20% have a hit.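 How to read the values: 0–100, growth inhibition (40 = 60% inhibited); 0, no net growth; -100 to 0, cell death (-40 = 40% of starting cells died; -100 = all dead).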 Unmarked numbers belong to inactive results. The source made the active and inactive calls. The calls were made as follows: active = growth percent below 10; inactive = the rest.

The assay relates to HL-60(TB) leukemia. The experiment in a line: NCI-60 one-dose screen, 48 h (100 = growth as untreated, 0 = no growth, -100 = all killed). The settings on record: 10 µM unless noted.
With `CN1CCN(CCOc2ccc(-c3cnc4c(-c5cccc(F)c5F)cnn4c3)cc2)CC1`, the growth was -49.9% (active).
In the case of `Cc1ccc(C(=NN=C(N)N)c2ccc(C)cc2)cc1`, the growth was -28% (active).
Then `CC12CCC3C4(C)COC(c5ccco5)OC4CCC3(C)C1CC(C1=CCOC1=O)O2` (stereo not given), with 98.3%; and `CC1(C)CC(=O)C2=C(C1)C(c1ccc(Cl)cc1)n1ncc(C#N)c1N2` (stereo not given), with 97.9%.
As for `COc1ccc(NC(=O)c2ccc(Nc3ncnc4c3cnn4-c3cccc(F)c3)cc2)cc1`, the growth is 94.9%.
The figure for `COc1cc(NC(=O)CCSc2nc3ccc(Cl)cc3c(=O)n2Cc2ccccc2)cc(OC)c1OC` is 99.6%.
The figure for `CS(=O)(=O)Nc1cc(-c2ccc3ncnc(Nc4ccc(F)c(Cl)c4)c3c2)ccc1Cl` is 65.3%.
The figure for `Cc1cc2nc3c4cc(C=O)ccc4n(CCN(C)C)c3nc2cc1C` is 16.9%; for `N#Cc1cccc(C2C3=C(COC3=O)N(CCO)c3cc4c(cc32)OCO4)c1` (stereo not given) it is -32.1% (active); for `COc1cc2ncnc(Oc3cccc(NC(=O)Nc4cc(C(C)(C)C(F)(F)F)on4)c3)c2cc1OC` it is 12.1%.
Regarding `COc1ccc(S(=O)(=O)n2c3ccccc3n3ncc(-c4nnc(C)o4)c23)cc1`, the growth is 12.2%.
In the case of `O=C(Nc1ccc(F)cc1)c1cc2ccccc2cc1O`, the growth was 71.2%.
On to `CCC/C=C(/C(C)=O)C(=O)OCC`, for which the growth was 93.2%.
Then `CCC(=O)Nc1nnc(Cc2ccc(OC)c(OC)c2)s1`, with 53.2%.
Take `CC1=C(O)C(=O)CC1`: the growth is 112%.
The figure for `CCOC(=O)Cc1cnn(C)c1NC(=O)c1ccc(Cl)cc1NC(C)=O` is 102%; for `O=C(c1ccccc1)C1(Br)CCCCC1` it is 106%; for `c1ccc(CO[C@H]2CO[C@H]3[C@@H]2OC[C@@H]3Oc2ccc(Nc3ncnc4ccsc34)cc2)cc1` it is 75.7%.
Then `CCOC(=O)/C=C1\S/C(=N\Nc2cc(=O)[nH]c3ccc(Br)cc23)N(c2ccccc2)C1=O`, with -12.1% (active); and `c1ccc2oc(-c3cnc4nonc4n3)cc2c1`, with 90.9%; and `Oc1ccccc1/C=N/N1CCCCCC1`, with 86.7%.
Then `O=C(CCc1nnc2sc(/C=C\c3ccccc3)nn12)c1nc2ccccc2[nH]1`, with 99.8%; and `COC1=CC(=O)C(OC)=C(OC)C1=O`, with 61.4%; and `C/C(=C(\c1ccc(OCCN2CCCCCC2)cc1)c1ccc(OC(=O)c2ccccc2)cc1)c1ccc(Cl)cc1`, with 13.8%.
In the case of `Cc1ccc(NC(=O)C2CCC(CN3CCN(C)CC3)CC2)cc1Nc1nccc(-c2cccnc2)n1` (stereo not given), the growth is 110%.
In the case of `O=C1/C(=C\c2cccn2Cc2ccc(F)cc2)c2ccccc2N1c1c(Cl)cccc1Cl`, the growth was 96.5%.
For the compound `Clc1ccc(-c2nnc(-c3ccco3)o2)cc1`, the growth is 94.1%.
Turning to `CCc1nc2cc(/C=C/C(=O)NO)c(F)cc2c(=O)n1CCc1ccccc1`, the growth was -8.55% (active).
Turning to `CCOc1ccc(-n2cc(-c3ccc(N(C)C)cc3)[n+]3c2CCCCC3)cc1`, the growth was -0.266% (active).
The figure for `CC(C)[C@H](NC(=O)Cn1cc(C(=O)O)nn1)C(=O)O` is 123%; for `COC(=O)CC(=O)C(=O)OC` it is 100%; for `O=C(N/N=C\c1ccc(-c2ccc(Br)cc2)o1)c1cc2oc(-c3cccc(C(F)(F)F)c3)cc2[nH]1` it is 146%.
Take `Cc1ccc(-c2cc(-c3ccccc3C)[nH]c(=O)c2C#N)s1`: the growth is 80.4%.
As for `CCC(C)N(CCNc1cc(OC)cc2cccnc12)CC(C)C` (stereo not given), the growth was 73.9%.
Consider `Cc1cc2cn3c4ccc(O)cc4[nH]c(=O)c3c2cc1C`, for which the growth was -51.9% (active).
The figure for `C#Cc1cccc(Nc2ncnc3cc(OCCOC)c(OCCOC)cc23)c1` is 49.2%; for `CC(=O)Nc1ccc(OC(=O)c2ccccc2O)cc1` it is 102%.
Then `Cc1nc(-c2ccccc2)cc2c(O)c(C(=O)N/N=C/c3ccc(N(C)C)cc3)[nH]c(=O)c12`, with 116%; and `COC1=C(C)C(=O)N2[C@@H]1[C@H](c1ccccc1)OC21C=CC(=O)C=C1`, with -11.2% (active); and `O=C(CCl)Nc1cc(O)c2c(c1)C(=O)c1cccc(O)c1C2=O`, with -44.4% (active).
